The text below walks through data of PubChem BioAssay.

Values without a mark were called inactive.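 The calls were made as follows: active = viability increase at or above a cutoff of the median across tested compounds plus 3 SD (cut at about 8.5% in these data, passing the limit was not always enough); inconclusive = some gains above the cutoff, reason not given; inactive = the rest.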

The assay can be described thus: viability gain of MRP-1-high H69AR cells under doxorubicin, pilot screen, MRP-1 activator project, CellTiter-Glo, duplicate (AID 807).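 Also: compound pretreatment 18-22 h then 72 h combined with doxorubicin; 0% = doxorubicin alone and 100% = vehicle without doxorubicin.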 The following applies: H69AR viability with doxorubicin, CellTiter-Glo luminescence; at 10 µM; hits give high values. (In general: ATP-based viability assays read luminescence as a measure of living cells.)
For `Brc1ccc(Oc2nnnn2-c2ccccc2)cc1`, the viability increase is 0.29%.

For the compound `CCC(C)(C(=O)NC1CCCC1)N(C(=O)CNC(C)=O)c1ccc(C)cc1` (stereo unspecified), the viability increase was -0.57%.

Regarding `Cn1c(SCc2ccccc2Cl)nnc1-c1cnccn1`, the viability increase is -1.15%.

For `O=c1c2ccccc2nc(N2CCN(c3ccccc3)CC2)n1Cc1ccccc1`, the viability increase was -6.05%.

Take `COc1cc(OC)c(NC(=O)CS(=O)(=O)Cc2nc(-c3ccc(C)cc3)oc2C)cc1Cl`: the viability increase is -1.21%.

Take `Clc1ccc(Cc2nnc(-c3cccs3)o2)cc1`: the viability increase is 4.43%.

As for `CCOC(=O)c1ccc(NC(=O)c2cc3ccccc3o2)cc1`, the viability increase was 1.54%.

Turning to `C=CCNc1ncnc2c1cnn2-c1ccc(Cl)cc1`, the viability increase was 2.88%.

Take `O=C1C2CCCN2C(c2ccc(F)cc2)N1c1ccc(Cl)cc1` (stereo unspecified): the viability increase was -2.59%.

As to `CCOc1ccc(NC(=O)C2CSC(c3ccncc3)=N2)cc1` (stereo unspecified), the viability increase was -0.05%.

Take `O=C(NCc1ccc2c(c1)OCO2)c1nnc(Cc2ccc(F)cc2)o1`: the viability increase is 0.87%.

In the case of `CCCc1nnc(NC(=O)c2ccncc2)s1`, the viability increase is 0.44%.

Take `COC(=O)c1ccc2c(c1)N(Cc1ccccc1F)C(=O)c1ccccc1S2=O` (stereo unspecified): the viability increase was -4.03%.

As for `CCOc1ccccc1C(=O)Nc1ccc2nc(N3CCN(c4ncccn4)CC3)cc(C)c2c1`, the viability increase is -7.45%.

On to `C(#Cc1ccccc1)CN1CCN(c2ccccn2)CC1`, for which the viability increase is -1.2%.

As for `CC1CCN(c2nc3c(c(=O)[nH]c(=O)n3C)n2CCCc2ccccc2)CC1`, the viability increase is -3.5%.
